Hits are enriched below; roughly 2.4% of the tested compounds scored in any of these assays.
D2 ag-1 = Beta-Arrestin HTS for Positive Allosteric Modulators of the Human D2 Dopamine Receptor: Agonists; activation, % (concentration not given with the values); DiscoveRx PathHunter D2 beta-arrestin, luminescence, 90 min; 100% = 57 uM dopamine signal; D(2) dopamine receptor (Homo sapiens), P14416; 0.084% of 360,000 active; AID 624465, 2012; in the data active = activation above about 40%
Target sequence (P14416 whole entry, looked up): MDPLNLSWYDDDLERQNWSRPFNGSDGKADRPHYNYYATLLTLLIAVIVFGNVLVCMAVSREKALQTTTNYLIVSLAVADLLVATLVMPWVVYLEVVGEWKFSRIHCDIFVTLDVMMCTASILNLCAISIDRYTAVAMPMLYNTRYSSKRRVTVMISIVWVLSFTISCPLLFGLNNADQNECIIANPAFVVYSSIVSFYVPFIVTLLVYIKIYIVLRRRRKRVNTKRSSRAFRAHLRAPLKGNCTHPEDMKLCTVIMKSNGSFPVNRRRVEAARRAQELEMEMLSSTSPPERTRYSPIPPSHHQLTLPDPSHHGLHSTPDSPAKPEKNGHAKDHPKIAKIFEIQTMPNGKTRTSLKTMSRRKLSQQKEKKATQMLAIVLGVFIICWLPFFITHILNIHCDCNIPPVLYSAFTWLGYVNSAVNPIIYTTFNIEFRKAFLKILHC
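DiscoveRx PathHunter D2 beta-arrestin cells (2,100/well) attached overnight, then compound-stimulated 90 min at 37 C in HBSS/10 mM HEPES/0.1% Tween-20 buffer; beta-galactosidase complementation read by luminescence after 1 h at ambient temperature. Dopamine 57 uM final (EC100) as control.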
D2 PAM-1 = Beta-Arrestin HTS for Positive Allosteric Modulators of the Human D2 Dopamine Receptor: Potentiators. D(2) dopamine receptor (Homo sapiens), P14416. DiscoveRx D2 beta-arrestin cells, luminescence, 90 min; 100% = 57 uM dopamine signal. potentiation, % (concentration not given with the values). 0.23% of 360,000 active; in the data active = potentiation above about 50%
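PathHunter D2 cells, attached overnight at 37 deg C, received compound in DMSO plus dopamine at EC20 (50 nM final) for 90 min at 37 deg C. Beta-arrestin recruitment was read as luminescence after 1 h with detection reagent at ambient temperature.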
D2 ag-2 = HTS Assay for Allosteric Agonists of the Human D2 Dopamine Receptor: Primary Screen for Agonists. HEK293 T-REx D2 cells, calcium flux agonist mode. activation, % at 2 µM. 0.53% of 340,000 active;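 active = activation over 3 SD above normal in the single-dose calcium agonist read, cut at about 30% in these data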; note: 0% is about no effect
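In this primary screen, compounds producing a positive calcium signal within 180 s of addition to tetracycline-induced, force-coupled HEK293 Trex D2 cells are flagged; cells are dye-loaded with a no-wash calcium kit beforehand.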
D2 antagonist = HTS Assay for Allosteric Antagonists of the Human D2 Dopamine Receptor: Primary Screen for Antagonists | HEK293 TREx D2 cells, calcium flux, dopamine EC80 | inhibition, % at 10 µM | 2% of 340,000 active | AID 485344, 2010; in the data active = inhibition above about 30%; inactive = below that, where a call was filed; note: 0% is about no effect
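Antagonism is scored as inhibition of an EC80 dopamine-evoked calcium signal in a force-coupled, tetracycline-inducible HEK293 T-REx D2 line, with compound present 180 s before agonist.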
D2 PAM-2 = HTS Assay for Positive Allosteric Modulators of the Human D2 Dopamine Receptor: Primary Screen for Potentiators; D(2) dopamine receptor (Homo sapiens), P14416; HEK293 T-REx D2, calcium flux, EC20 dopamine potentiation; potentiation, % at 10 µM; 0.34% of 340,000 active; AID 485347, 2010;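 active = potentiation over 3 SD above the plate norm, cut at about 30% in these data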; note: 0% is about no effect
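Calcium flux readout, no-wash dye, 1 read/s. Inducible HEK293 Trex D2 line, overnight 30 C. Compound alone 180 s (agonist flags), then EC20 dopamine, another 180 s to score potentiation.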
Active calls of the source: *; ? = inconclusive; . = no result given.

SMILES	D2 ag-1	D2 PAM-1	D2 ag-2	D2 antagonist	D2 PAM-2
CNC(=O)COc1ccc(NC(=O)CCn2nc(-c3ccc(C)cc3)c3ccccc3c2=O)cc1	.	.	-0.7	.	8.2
COc1ccc(C(=O)C2CCCN(C/C=C/c3ccccc3OC)C2)c(OC)c1 (stereo not drawn)	-2.3	-8.5	-0.5	85.6*	-22.3
CCCCNCCOCCOc1ccc(Cl)cc1Br	-8.1	-26.2	0.4	72.3*	-28.4
CCN(CC)Cc1ccccc1CNC(=O)c1cccc(S(=O)(=O)Nc2ccc3c(c2)OCO3)c1	-0.3	-2.4	0.6	74.5*	-35.9
Cc1cc(C)c(C#N)c(N2CCN(S(=O)(=O)Cc3ccccc3)CC2)n1	-5.8	-6.1	-1.8	-12.7	11.7
O=C(c1ccc2c(c1)OCO2)N1CCC2(CC1)Oc1ccc(Cl)cc1C(=O)C21CC(c2ccccc2)=NO1 (stereo not drawn)	-2.1	-10.8	1.3	42.1*	7.4
O=C(CN(c1cccc(C(F)(F)F)c1)S(=O)(=O)c1ccccc1)N1CCOCC1	?	-0.1	0.5	13.1	4.3
CCc1ccccc1NC(=O)c1nc2nc(C)cc(C(F)F)n2n1	.	.	-1.2	.	2.2
COc1ccccc1NS(=O)(=O)c1ccc(NN=C2CCCC2)c([N+](=O)[O-])c1	0.3	15.1	-0.8	34.4*	2.7
CCc1ccc(S(=O)(=O)Nc2ccc3c(c2)n(C)c(=O)c(=O)n3C)cc1	.	.	0.3	.	-11.0
CN1CCc2ccccc2Cc2[nH]c3ccccc3c2CC1	-2.0	-31.1	0.8	72.0*	-18.3
O=C(NC1CCCCC1)c1ccc2c(c1)OCCO2	2.1	2.1	-1.1	4.7	0.0
CN(CCCOc1ccccc1F)Cc1ccccc1	-1.4	-5.2	-1.2	18.6	-21.6
CCCn1cnc2c(N)c(C)c(C)cc21	-0.6	-4.5	0.6	32.4*	8.4
COc1ccc(C2c3ccc4ccccc4c3Oc3ncn(CCO)c(=N)c32)cc1OC (stereo not drawn)	-1.1	3.8	.	.	.
O=C(Nc1cccc(F)c1)Nc1ccccn1	-3.8	-10.4	-0.3	87.0*	-23.1
Cc1[nH]c2ccc(C(=O)NCCCN(C)C3CCCCC3)cc2c1C	-5.2	-40.1	-0.3	34.0*	-26.6
CCOC(=O)CCCc1c[nH]c2ccccc12	-2.1	1.9	-0.3	5.8	-12.0
CCNC(=O)C1(C)CCCN(C(=O)c2ccnc(Cl)c2)C1 (stereo not drawn)	-1.5	-5.8	.	.	.
CCN1CCCC1CNC(=O)c1csc2c1CCCC2 (stereo not drawn)	-1.6	-29.0	-2.5	86.5*	-17.8
CCOC(=O)CCNC(=O)N1CCCC(N(C)CCc2ccccc2)C1 (stereo not drawn)	-2.4	0.2	1.6	3.4	-2.8
CCC1=C(OC(=O)N(CC)CC)N2C(=O)OC(=NCC(=O)OC)[C@]2(Cc2ccccc2)[C@H]2C1=CC[C@H]1C(=O)N(C)C(=O)[C@H]12	-2.7	-4.8	-0.2	-9.5	7.8
COc1ccc(N2CCN(C(=O)CCNS(=O)(=O)c3ccc(C)cc3)CC2)cc1	-6.5	0.2	-1.0	11.6	6.6
CN(C)CCCNC(=S)/N=c1\sccn1Cc1ccccc1Cl	-1.8	-11.0	0.3	90.4*	-40.2
Cc1ccc(NC(=O)c2ccccc2NC(=O)c2cccs2)cc1	-5.1	-4.3	0.6	9.7	-1.5
SMILES	D2 ag-1	D2 PAM-1	D2 ag-2	D2 antagonist	D2 PAM-2
CCCCCn1c(=O)[nH]c2cc(C(=O)Nc3ccc(F)c(F)c3)ccc2c1=O	.	.	-1.4	.	19.8
Cc1ccc(NC(=S)N2CCN(Cc3ccccc3)CC2)cc1	1.7	-8.9	-0.5	-13.5	.
COC(=O)c1cc(C(=O)OC)cc(-n2c(C)cc(C(=O)COC(=O)CNS(=O)(=O)c3ccc(C)cc3)c2C)c1	-1.2	-1.7	-0.6	59.5*	-17.6
CCC(=O)N1c2ccc(S(=O)(=O)CCC(=O)NCCC3=CCCCC3)cc2CC1C (stereo not drawn)	-0.1	-34.6	-0.4	30.9*	-14.2
CC(=O)SCC[N+](C)(C)C	-5.6	2.9	4.2	35.9*	-2.7
CN1CCN(CCCC(=O)c2ccc(F)cc2)CC1	-3.6	-51.5	-0.5	21.2	-19.7
CCOC(=O)c1c(-c2cccc([N+](=O)[O-])c2)csc1NC(=O)C1CCCCC1	6.7	?	0.3	0.6	-6.6
COc1cccc(CNC(=O)Cn2c(=O)n3nc(-c4cccc(F)c4)nc3c3ccccc32)c1	.	.	7.2	.	-3.4
Cc1ccc(C)c(Cn2c(CO)nc3ccccc32)c1	-2.6	-7.7	-0.5	-18.8	15.4
Cc1ccc([N+](=O)[O-])cc1NC(=O)CN(C1CCCCC1)S(=O)(=O)c1ccc(Cl)cc1	-1.2	-37.2	0.0	52.7*	-17.8
N#CC1=C(N)S[C@H](C(=O)C23CC4CC(CC(C4)C2)C3)[C@H]1c1ccncc1	5.1	14.1	0.6	3.7	30.5*
CN(/N=C/c1ccc(-c2ccc([N+](=O)[O-])cc2)o1)c1ccccc1	-0.3	0.4	30.2*	7.6	9.7
CCCC(=O)Nc1ccc(NC(=O)c2ccccc2)nc1	-2.8	-2.8	1.2	-5.0	-9.4
CN(C)c1cccc2c(S(=O)(=O)Nc3ccccn3)cccc12	11.1	54.4*	1.4	-12.0	.
CN(C(=O)COc1ccc(Br)cc1Cl)C1CCCCC1	-2.0	-11.2	0.7	-8.9	-8.1
CC(C)N(Cc1nc(-c2ccccc2)no1)C(=O)CCCN1C(=O)c2ccccc2C1=O	3.7	-12.0	0.7	1.2	35.3*
CC(C)COc1cccc(C(=O)Nc2ccc(-c3nc4ncccc4o3)cc2)c1	.	.	1.0	.	-0.7
COc1ccccc1C(=O)Nc1cc(Cl)ccc1O	1.3	-6.2	0.5	3.7	-3.6
CCOc1ccc(-c2ccc(NS(=O)(=O)c3ccc(C)cc3)cc2)nn1	.	.	0.4	.	-9.0
Cc1cc(NS(=O)(=O)c2ccc(NC(=O)c3ccc([N+](=O)[O-])c(Cl)c3)cc2)no1	-2.2	11.6	.	.	.
CC1C(=O)N2CCCc3cc(S(=O)(=O)NCCc4ccccc4)cc1c32 (stereo not drawn)	-4.2	-2.9	-0.1	-0.5	42.9*
CCN(CC)C(=O)COc1ccc2oc(C)c(C(=O)OC(C)C)c2c1	-4.4	-4.7	-0.2	30.8*	-6.4
COc1ccc(CN2CCN(Cc3cccc(Oc4ccccc4)c3)CC2)c(OC)c1OC	-2.2	-16.9	-0.9	33.9*	-21.0
COc1ccc(NC(=O)c2cc3c(=O)n4ccccc4nc3n2C)cc1OC	3.6	2.4	-0.5	-8.5	34.7*
CCC(C(=O)Nc1cc(Cl)ccc1OC)c1ccccc1 (stereo not drawn)	-3.6	-9.2	-0.2	3.9	10.9

Compound activity: PubChem, National Center for Advancing Translational Sciences (NCATS)
